# Mac1 fbg inh = blocks human CD11b/CD18 adhesion to fibrinogen; 93,000 tested, 0.54% active; inhibition, % at 10 µM; P05107+P11215; AID 1497; K562 CD11b/CD18 adhesion to fibrinogen, ATPlite luminescence; Mn2+ added to activate the integrin;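 active = primary inhibition of 50% or more at 10 µM, then 40% or more on retest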
# CYP2C9 activ = CYP2C9 (human) activation. recombinant CYP2C9, luciferin-H conversion, luminescence; hits give high values; factor 1 = untreated enzyme, 0 = blocked. activation factor at 5 µM. 96,000 tested, 1.4% active. AID 1024;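 active = activation factor of 2 or more for CYP2C9 at a 5 µM dose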
# Target sequence (P11712 whole entry, looked up): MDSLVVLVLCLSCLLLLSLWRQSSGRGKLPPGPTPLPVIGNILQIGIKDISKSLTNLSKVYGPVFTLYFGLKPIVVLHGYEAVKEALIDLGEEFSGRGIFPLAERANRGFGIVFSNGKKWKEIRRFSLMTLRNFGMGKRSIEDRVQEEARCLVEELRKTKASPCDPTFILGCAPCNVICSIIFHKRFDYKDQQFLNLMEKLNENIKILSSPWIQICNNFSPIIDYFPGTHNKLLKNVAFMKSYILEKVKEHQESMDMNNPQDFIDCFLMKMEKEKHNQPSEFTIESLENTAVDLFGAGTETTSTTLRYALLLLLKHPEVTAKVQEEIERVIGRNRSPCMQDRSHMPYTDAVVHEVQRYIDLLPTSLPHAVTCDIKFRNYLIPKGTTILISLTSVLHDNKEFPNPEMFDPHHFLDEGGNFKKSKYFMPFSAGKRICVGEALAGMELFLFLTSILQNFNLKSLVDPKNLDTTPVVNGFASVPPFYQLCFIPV
# CYP2C9 inh = blocks human cytochrome P450 2C9. AID 777. 96,000 tested, 20% active. CYP2C9 Supersomes, luciferin-H conversion, luminescence. P11712. inhibition, % at 5 µM;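 active = blocking of liver enzyme CYP2C9 beyond about 50% at 5 µM, limit read from the data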
# CD11b adhes enh = increases human CD11b/CD18 adhesion to fibrinogen; 93,000 tested, 0.07% active; AID 1499; activation, % at 10 µM; P05107+P11215; K562 CD11b/CD18 adhesion to fibrinogen, ATPlite luminescence;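 active = 10 µM primary screen giving 50% or more activity, confirmed by 40% or more on retest at that dose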
# CYP2C19 inhib = blocks human cytochrome P450 2C19. P33261. inhibition, % at 5 µM. 96,000 tested, 21% active. CYP2C19 Supersomes, luciferin-H EGE luminescence, 30 min;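 active = CYP2C19 inhibition above a set limit at 5 µM in the primary screen, cut at about 50% in these data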
# CYP2C19 activ = activators of human cytochrome P450 2C19; P33261; recombinant CYP2C19, luciferin-H EGE luminescence; hits give high values; 0 = fully inhibited enzyme, 1 = untreated enzyme; activation factor at 5 µM; 96,000 tested, under 10 active;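 active = activation factor of at least 2 at 5 µM in the primary screen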
# Numbers stand for hits; n = inactive; x = not tested or not shown. Only some compounds are listed: those with a hit (about 28% of all), similar ones and a draw of the others.
SMILES,Mac1 fbg inh,CYP2C9 activ,CYP2C9 inh,CD11b adhes enh,CYP2C19 inhib,CYP2C19 activ
CC(=O)c1ccccc1Oc1nc(CN2CCOCC2)nc2scc(-c3cccs3)c12,n,n,71.5,n,85.4,n
O=C(CSCCNS(=O)(=O)c1ccccc1)Nc1ccccc1,n,n,n,n,92.4,n
COc1cc(NC(=O)C2CC(=O)NC3=C2C(=O)CCC3)cc(OC)c1 (stereo unspecified),x,n,n,x,n,n
CCS(=O)(=O)Nc1ccc(Cc2ccc(NS(=O)(=O)CC)cc2)cc1,n,n,87,n,70,n
COc1cccc(/C=N/NC(=O)c2nc(-c3ccccc3)cc(-c3ccccc3)n2)c1O,n,x,x,n,x,x
O=C(CC(Nc1ccc(F)cc1)c1ccccc1)c1ccccc1 (stereo unspecified),n,x,x,n,x,x
CCC(C)N1C(=O)CCC1C(=O)NCc1ccc2c(c1)OCO2 (stereo unspecified),n,n,n,n,n,n
Fc1ccc(NCc2cccnc2)cc1,n,n,n,n,58,n
Nc1cc(N2CCCCC2)c(Cl)cc1[N+](=O)[O-],n,n,53,n,80,n
O=c1c2cnn(-c3ccc(F)cc3)c2ncn1Cc1cccnc1,n,n,n,n,50,n
Cc1ccc(-c2nnc(SCC#CCOC(=O)c3ccco3)o2)cc1,n,n,89.1,n,88.8,n
COc1cccc(CN2CCCN(S(=O)(=O)c3ccc(Br)cc3)CC2)c1,n,n,n,n,79,n
Cc1ccc(-c2noc(CSc3nnc(Cc4cccs4)n3-c3ccccc3)n2)cc1,n,n,n,n,72,n
CCOC(=O)C1CCCN(Cc2cc(Br)c(OC)cc2OC)C1 (stereo unspecified),n,n,n,n,84.4,n
Cc1cc(C)nc(SC2CCOC2=O)n1 (stereo unspecified),n,n,n,n,n,n
Cc1cccc(C2CC(c3ccccc3)Nc3ncnn32)c1 (stereo unspecified),n,n,61.1,n,98.0,n
Cc1cc(C)cc(NC(=O)c2ccc(S(=O)(=O)C(F)F)cc2)c1,n,x,x,n,x,x
CCOc1ccc(NC(=O)CN(C)CC(=O)Nc2ccccc2SC)cc1OCC,n,x,x,n,x,x
Cc1cc(C)c2cc(CN(CCO)C(c3nnnn3Cc3ccc(F)cc3)C(C)C)c(=O)[nH]c2c1 (stereo unspecified),n,n,93,n,76,n
CC(C)Cn1c(=O)c(C(=O)NCc2ccccn2)c(O)c2ccccc21,x,n,n,x,n,n
CCCCc1nc(N2CCOCC2)c(C#N)c2c1COC(C)(C)C2,n,n,73,n,87,n
CCN(Cc1ccccc1)S(=O)(=O)c1ccc(C(=O)Nc2nnc(-c3ccccc3OC)o2)cc1,n,n,70.1,n,n,n
Cc1ccc(C)c2[nH]c(=O)c(CN(Cc3ccco3)S(=O)(=O)c3ccc4c(c3)OCCO4)cc12,n,n,67.4,n,75.3,n
COc1ccccc1-n1nnnc1SCC(=O)NC1CCCC1,n,2.3,n,n,n,n
O=C(CCN1C(=O)c2ccccc2S1(=O)=O)NCc1ccco1,n,n,n,n,n,n
SMILES,Mac1 fbg inh,CYP2C9 activ,CYP2C9 inh,CD11b adhes enh,CYP2C19 inhib,CYP2C19 activ
COC(=O)c1c(N)sc(C(C)=O)c1C,n,n,n,n,n,n
Cc1cc(Br)ccc1SCC(=O)OCC(=O)Nc1ccccc1C#N,n,x,x,n,x,x
CCOc1cc(/C=N/NC(N)=O)cc(Br)c1OCC(=O)Nc1cccc2ccccc12,n,n,n,n,n,n
COc1ccc(CCn2c(SCC(=O)Nc3cc(C)on3)nc3ccsc3c2=O)cc1OC,n,n,60,n,54,n
CNCc1ccccc1Sc1ccc(OC)c(OC)c1,n,n,n,n,57.7,n
O=C1NCCCC1C(=O)N1CCN(C(=O)C2CCCNC2=O)CC1 (stereo unspecified),n,n,n,n,n,n
CCOC(=O)C(CCCOc1cccc(OC)c1)C(=O)OCC,n,n,82.5,n,90.5,n
CC(=O)NC(=O)COC(=O)/C=C/c1c(C)nn(Cc2c(Cl)cccc2Cl)c1Cl,n,n,n,n,n,n
COc1ccc2oc(-c3ccccc3)c(C(=O)N3CCOCC3)c2c1,n,n,n,n,n,n
COc1cccc(OCCNC(=O)c2ccccc2Sc2ccccc2C#N)c1,n,x,x,n,x,x
CCOC(=O)C1=NNC(C(=O)c2ccc(OC)cc2)C1c1ccccc1 (stereo unspecified),n,n,52.2,n,n,n
CCOC(=O)c1nn(-c2ccccc2)c2nc(Nc3ccccc3)cc(=O)n12,n,n,n,n,n,n
COc1cccc(-c2cc(C(=O)NC3CCCC3)no2)c1,n,n,n,n,80,n
COc1cccc(C2CC(c3ccc(C(C)C)cc3)n3nc(N)nc3N2)c1 (stereo unspecified),n,n,n,n,n,n
COc1ccccc1N(CC(=O)NC1CCCC1)C(=O)c1csnn1,n,n,n,n,91,n
O=C(c1ccncc1)N1CCN(c2cccc(C(F)(F)F)c2)CC1,n,n,92,n,100,n
O=C(NCc1cccnc1)c1cccc(C(F)(F)F)c1,n,n,n,n,89,n
CN(/C=C/C(=O)C(F)(F)C(F)(F)F)Cc1ccccc1,n,n,n,n,61.7,n
CCc1ccc(-n2c(Cn3nc(C(F)(F)F)cc3C)n[nH]c2=S)cc1,n,n,n,n,n,n
CCN(CC)C(=O)C1CCCN(c2ccc([N+](=O)[O-])cc2/C=N/NC(=O)c2cccc(O)c2)C1 (stereo unspecified),n,n,93.2,n,89.2,n
CCSc1nnc2n1C(C)(C)Cc1ccccc1-2,n,n,n,n,n,n
CCc1ccc(OCC(=O)NC(=S)Nc2ccc(S(=O)(=O)NC3CCCCC3)cc2)cc1,n,n,74,n,n,n
CN1CCN(c2ccccc2NC(=O)c2cccc(OCc3ccccc3)c2)CC1,n,n,52,n,n,n
CCOC(=O)c1sc(NC(=O)C2CC2)nc1C,n,n,61,n,63,n
CC(C)=CCC/C(C)=C/C=N/NC(=O)c1ccc([N+](=O)[O-])cc1,n,x,x,n,x,x
Cc1onc(-c2ccccc2Cl)c1C(=O)Nc1nn[nH]n1,n,n,n,n,n,n
NC1=NC(c2ccc(F)cc2)n2c(nc3ccccc32)N1 (stereo unspecified),n,n,n,n,67,n

# Assay outcomes as filed in PubChem.
